# Laboratory results from PubChem BioAssay (NCATS).
# Inconclusive results are not listed. Entries that show only a call come without a potency. A number with no mark means an inactive call. Calls of active or inactive are those of the source. The call rests on the fitted dose curve; in most records, active means well fitted curve in the direction sought with a large enough effect; inconclusive means small, poorly fitted or top-dose-only effect, or another doubt; inactive means no such curve, though single readings can be large; an effect the other way counts as inactive or inconclusive.
# Key:
# [1] = biological target: Aldehyde dehydrogenase, mitochondrial (Homo sapiens) (UniProt P05091); experiment: qHTS for Inhibitors of the Aldehyde Dehydrogenase Family (ALDH2) Primary screen (AID 2061308); further: nearly all actives have a fitted effect of over 55% in size
# [2] = biological target: Retinaldehyde dehydrogenase 3 (Homo sapiens) (UniProt P47895); experiment: qHTS for Inhibitors of the Aldehyde Dehydrogenase Family (ALDH1A3) Validation screen (AID 2061312); further: nearly all actives have a fitted effect of over 45% in size
# [3] = biological target: Retinaldehyde dehydrogenase 3 (Homo sapiens) (UniProt P47895); experiment: qHTS for Inhibitors of the Aldehyde Dehydrogenase Family (ALDH1A3) Primary screen (AID 2061315)
# [4] = BET inhibitor-based combinations targeting novel dependencies in MECOM-rearranged (r) AML: SET-2 cell line (AID 2202231); settings: SET-2 AML cells viability, CellTiter-Glo luminescence, 48 h; viability: hits give low values, concentration not given here; further: nearly all actives have a fitted effect of over 35% in size; further: potency means the concentration at half of the fitted maximal effect
# Procedure, shortened: (§1)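 Viability of cells (500 per well) is scored by luminescent CellTiter-Glo at 48 hr post-dosing. Eleven-point titrations are normalized to DMSO and empty controls and reduced to AUC values.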
# [5] = BET inhibitor-based combinations targeting novel dependencies in MECOM-rearranged (r) AML: OCI-AML3 cell line (AID 2202232); settings: Potency: OCI-AML3 viability; further: potency means the concentration at half of the fitted maximal effect; nearly all actives have a fitted effect of over 35% in size
# Procedure, shortened: as §1
# [6] = BET inhibitor-based combinations targeting novel dependencies in MECOM-rearranged (r) AML: MV-4-11 cell line (AID 2202233); further: potency means the concentration at half of the fitted maximal effect; nearly all actives have a fitted effect of over 45% in size
# Procedure, shortened: (§2)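 Using pin-tool transfer, drugs were added in 11 doses to cells (500/well), incubated 48 hr, and assessed with CellTiter-Glo. Z-AUC is a mean-centring transformation applied separately to each screened line.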
# [7] = BET inhibitor-based combinations targeting novel dependencies in MECOM-rearranged (r) AML: HNT-34 cell line (AID 2202234); further: potency means the concentration at half of the fitted maximal effect; nearly all actives have a fitted effect of over 35% in size
# Procedure, shortened: as §2
# [8] = BET inhibitor-based combinations targeting novel dependencies in MECOM-rearranged (r) AML: UCSD-AML1 cell line (AID 2202235); further: potency means the concentration at half of the fitted maximal effect; nearly all actives have a fitted effect of over 40% in size
# Procedure, shortened: as §2
# [9] = BET inhibitor-based combinations targeting novel dependencies in MECOM-rearranged (r) AML: AML-191 cell line (AID 2202236; further: potency means the concentration at half of the fitted maximal effect; nearly all actives have a fitted effect of over 35% in size)
# Procedure, shortened: as §1
# [10] = BET inhibitor-based combinations targeting novel dependencies in MECOM-rearranged (r) AML: AML-194 cell line (AID 2202237; further: potency means the concentration at half of the fitted maximal effect; nearly all actives have a fitted effect of over 40% in size)
# Procedure, shortened: as §1
smiles,measurement,setting,value
N#Cc1ccc(COC[C@H]2O[C@@H](n3c(NCc4ccc(Cl)c(Cl)c4)nc4c(N)ncnc43)[C@H](O)[C@@H]2O)cc1,Potency,[1],inactive
same,Potency,[2],inactive
same,Potency,[3],inactive
same,Potency,[4],7.42 µM (active)
same,Potency,[5],2.63 µM (active)
same,Potency,[6],14.8 µM (active)
same,Potency,[7],2.95 µM (active)
same,Potency,[8],2.63 µM (active)
CN(C)CC(=O)Nc1ccc2[nH]c(=O)c3ccccc3c2c1,Potency,[1],inactive
same,Potency,[2],inactive
same,Potency,[3],inactive
COc1ccccc1OCCNCC(O)CCOc1cccc2[nH]c3ccccc3c12 (stereo not drawn),Potency,[1],inactive
same,Potency,[2],inactive
same,Potency,[3],inactive
C[C@H]1[C@H](C)C[C@@H](C(=O)O)C2CC[C@]3(C)C(=CC[C@@H]4[C@@]5(C)CC[C@H](O)C(C)(C)[C@@H]5CC[C@]43C)[C@@H]21 (stereo partly drawn),Potency,[1],inactive
same,Potency,[2],inactive
same,Potency,[3],inactive
CNC(=O)c1ccccc1Nc1nc(Nc2ccc3c(c2OC)CCCC(N2CCN(CCO)CC2)C3)ncc1Cl (stereo not drawn),Potency,[1],inactive
same,Potency,[2],inactive
same,Potency,[3],inactive
Cc1nc(Nc2cnn(C3CCNCC3)c2)nc2c1N(C)C(=O)c1cc3ccccc3cc1N2C,Potency,[1],inactive
same,Potency,[2],inactive
same,Potency,[3],inactive
COc1ccc(N(C(=O)Nc2c(C)cccc2C)c2cc(Nc3ccc(N4CCN(C)CC4)cc3)ncn2)c(OC)c1,Potency,[1],inactive
same,Potency,[2],inactive
same,Potency,[3],inactive
COc1cc(C(=O)O)ccc1NC(=O)C1NC(CC(C)(C)C)C(C#N)(c2ccc(Cl)cc2F)C1c1cccc(Cl)c1F (stereo not drawn),Potency,[1],inactive
same,Potency,[2],inactive
same,Potency,[3],inactive
CC(C)c1nc(CN(C)C(=O)N[C@H](C(=O)N[C@@H](Cc2ccccc2)C[C@H](O)[C@H](Cc2ccccc2)NC(=O)OCc2cncs2)C(C)C)cs1,Potency,[1],inactive
same,Potency,[2],inactive
same,Potency,[3],inactive
CC[C@H](/C=C/[C@@H](C)[C@H]1CC[C@H]2[C@@H]3CC=C4C[C@@H](O)CC[C@]4(C)[C@H]3CC[C@]12C)C(C)C,"activity change, negative = inhibition",[1],-2.53% [at 5.59 µM]
same,"activity change, negative = inhibition",[2],-13.7% [at 9.14 µM]
same,"activity change, negative = inhibition",[3],15.3% [at 5.59 µM]
O=C(c1ccc(Cl)c([N+](=O)[O-])c1)N1CCN(c2ccccc2F)CC1,Potency,[1],inactive
same,Potency,[2],inactive
same,Potency,[3],inactive
Fc1ccc(C2CCNC[C@H]2COc2ccc3c(c2)OCO3)cc1 (stereo partly drawn),Potency,[1],inactive
same,Potency,[2],inactive
same,Potency,[3],inactive
CN(c1ccccc1CNc1nc(Nc2ccc3c(c2)CC(=O)N3)ncc1C(F)(F)F)S(C)(=O)=O,Potency,[1],inactive
same,Potency,[2],inactive
same,Potency,[3],inactive
NC(=O)c1nc(Nc2ccccc2)sc1NC(=O)C1CCCCC1,Potency,[1],inactive
same,Potency,[2],inactive
same,Potency,[3],inactive
CC(C)C1CCC(C(=O)N[C@@H](Cc2ccccc2)C(=O)O)CC1 (stereo partly drawn),Potency,[1],inactive
same,Potency,[2],inactive
same,Potency,[3],inactive
O=C(NCc1nc2ccccc2c(=O)n1-c1ccc(F)cc1)Nc1ccc(Cl)c(C(F)(F)F)c1,Potency,[1],inactive
same,Potency,[2],inactive
same,Potency,[3],inactive
CCCc1[nH]nc2c1C(c1cc(Cl)cc(Cl)c1O)C(C#N)=C(N)O2 (stereo not drawn),Potency,[1],inactive
same,Potency,[2],inactive
same,Potency,[3],inactive
CCOc1cc(C(C)(C)C)ccc1C1=NC(C)(c2ccc(Cl)cc2)C(C)(c2ccc(Cl)cc2)N1C(=O)N1CCN(CCCS(C)(=O)=O)CC1 (stereo not drawn),Potency,[1],inactive
same,Potency,[2],inactive
same,Potency,[3],inactive
COc1ccc2cc1Oc1ccc(cc1)C[C@H]1c3c(cc4c(c3Oc3cc5c(cc3OC)CCN(C)[C@@H]5C2)OCO4)CCN1C,Potency,[1],inactive
same,Potency,[2],inactive
same,Potency,[3],inactive
O=C(NC1(c2ccccc2)CC1)c1c(CN2CCC(N3CCCCC3)CC2)c(-c2cccc(C(F)(F)F)c2)nc2cc(Br)ccc12,Potency,[1],inactive
same,Potency,[2],inactive
same,Potency,[3],inactive
CC(C)(C(=O)NCC(F)(F)C(F)(F)F)C(=O)NC1C(=O)Nc2ccccc2-c2ccccc21 (stereo not drawn),Potency,[1],inactive
same,Potency,[2],inactive
same,Potency,[3],inactive
C[C@@H](O[C@H]1OCCN(Cc2n[nH]nc2CN(C)C)[C@H]1c1ccc(F)cc1)c1cc(C(F)(F)F)cc(C(F)(F)F)c1,Potency,[1],inactive
same,Potency,[2],inactive
same,Potency,[3],inactive
COc1ccc(C2=N[C@@H](c3ccc(Cl)cc3)[C@@H](c3ccc(Cl)cc3)N2C(=O)N2CCNC(=O)C2)c(OC(C)C)c1,Potency,[1],inactive
same,Potency,[2],inactive
same,Potency,[3],inactive
CC1CCN(C(c2ccc(F)cc2)c2ccc(C(C)C(=O)O)cc2-c2ccc(C(F)(F)F)cc2)CC1 (stereo not drawn),Potency,[1],inactive
same,Potency,[2],inactive
same,Potency,[3],inactive
C[C@@H](NC(=O)C(=O)c1c[nH]c2ccc([N+](=O)[O-])cc12)c1ccccc1,Potency,[1],inactive
same,Potency,[2],inactive
same,Potency,[3],inactive
COc1cc2c(cc1-c1c(C)noc1C)ncc1[nH]c(=O)n(C(C)c3ccccn3)c12 (stereo not drawn),Potency,[1],inactive
same,Potency,[2],inactive
same,Potency,[3],inactive
CC(=O)OC1C(=O)C2(C)C(O)CC3OCC3(OC(C)=O)C2C(OC(=O)c2ccccc2)C2(O)CC(OC(=O)C(O)C(NC(=O)c3ccccc3)c3ccccc3)C(C)=C1C2(C)C (stereo not drawn),Potency,[1],inactive
same,Potency,[2],inactive
same,Potency,[3],inactive
CCCc1cc(C)[nH]c(=O)c1CNC(=O)c1cc(-c2ccc(N3CCN(C(C)C)CC3)nc2)cc2c1cnn2C(C)C,Potency,[1],inactive
same,Potency,[2],inactive
same,Potency,[3],inactive
same,viability,[4],110%
same,Potency,[5],18.6 µM (active)
same,Potency,[6],16.6 µM (active)
same,Potency,[7],20.9 µM (active)
same,Potency,[8],16.6 µM (active)
same,Potency,[9],29.5 µM (active)
same,Potency,[10],14.8 µM (active)
CC(=O)N1c2ccc(-c3ccc(C(=O)O)cc3)cc2C(Nc2ccc(Cl)cc2)CC1C (stereo not drawn),Potency,[1],inactive
same,Potency,[2],inactive
same,Potency,[3],inactive
O=C1Cc2c([nH]c3ccc(Br)cc23)-c2ncccc2N1,Potency,[1],inactive
same,Potency,[2],inactive
same,Potency,[3],inactive
Cc1cc(C)cc(-c2cnc3cc(Cl)c(-c4cccc(O)c4)cc3c2OCCCN)c1,Potency,[1],inactive
same,Potency,[2],inactive
same,Potency,[3],inactive
CNC1CN(c2ccc3c(=O)c(C(=O)O)cn(-c4nccs4)c3n2)CC1OC (stereo not drawn),"activity change, negative = inhibition",[1],2.97% [at 11.2 µM]
same,"activity change, negative = inhibition",[2],-0.123% [at 20.1 µM]
same,"activity change, negative = inhibition",[3],-3.75% [at 11.2 µM]
